Compounds without any hit were thinned out: in the full panel of roughly 79,000, 15% have a hit. Values without a mark were called inactive. The source made the active and inactive calls. Rule as the data show it: active = growth inhibition above about 70%; inactive = the rest.
Experiments:
[1] = NCI Yeast Anticancer Drug Screen. Data for the rad50 strain (AID 155);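 also: 0% = growth of vehicle-only cultures of the same strain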; details: S. cerevisiae rad50 strain growth inhibition, hits give high values; at 50.0 µM unless noted
Outline: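 Inhibition values express reduced yeast growth in compound-treated cultures relative to vehicle-treated controls.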

[2] = NCI Yeast Anticancer Drug Screen. Data for the mec2-1 strain (AID 157); details: S. cerevisiae mec2-1 strain, hits give high values; at 50.0 µM unless noted
Outline: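 Compounds were applied to mec2-1 yeast cells. Their growth was then compared with that of vehicle-treated cultures to give growth inhibition.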

[3] = NCI Yeast Anticancer Drug Screen. Data for the sgs1 mgt1 strain (AID 161);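 also: 0% = growth of cultures given vehicle only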; details: S. cerevisiae sgs1 mgt1 strain, hits give high values; at 50.0 µM unless noted
Outline: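 Growth of a repair-deficient yeast mutant was monitored after compound treatment and expressed as inhibition relative to vehicle-treated cultures.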

[4] = NCI Yeast Anticancer Drug Screen. Data for the cln2 rad14 strain (AID 165);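 also: 0% = growth equal to vehicle treated cultures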; details: S. cerevisiae cln2 rad14 strain, hits give high values; at 50.0 µM unless noted
Outline: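 Strain: cln2 rad14 yeast, altered in cell cycle control and DNA damage repair. Read-out: growth inhibition vs vehicle.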

[5] = NCI Yeast Anticancer Drug Screen. Data for the bub3 strain (AID 167); details: S. cerevisiae bub3 mutant strain, hits give high values; at 50.0 µM unless noted
Outline: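 Steps: expose the mutant yeast strain to compound; grow alongside vehicle-treated cultures; measure growth; express inhibition against the vehicle cultures.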

[6] = NCI Yeast Anticancer Drug Screen. Data for the mlh1 rad18 strain (AID 175); details: S. cerevisiae mlh1 rad18 strain growth inhibition, hits give high values; at 50.0 µM unless noted
Outline: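 A repair-deficient yeast strain is exposed to test compound, and growth is scored relative to vehicle-treated controls.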

Compound | growth inhibition [1] | growth inhibition [2] | growth inhibition [3] | growth inhibition [4] | growth inhibition [5] | growth inhibition [6]
O=C1c2ccccc2C(=O)N1CCS(=O)(=O)O | 8.65% | 18.1% | 14.2% | -7.55% | 10.2% | 9.9%
COc1ccc(CC2c3cc(OC)c(OC)cc3CC[N+]2(C)C)cc1OC (centres undefined) | -13.1% | -20.8% | 1.6% | 10.9% | -1.65% | -46.4%
CCN(CC)CCNc1c(OC)c(OC)cc2nccnc12 | 9.85% | 9.7% | 30.9% | 2.85% | 0.2% | -1.75%
CS(C)=NC(=Nc1ccccc1)c1ccccc1 | 6.9% | 9.6% | -12% | -26.4% | 9.7% | 2.05%
CC(C)(O)C(O)c1ccccc1 (centres undefined) | 10.9% | 7% | 9.1% | 2.3% | 1% | 1.35%
CN1C2=NC(=O)NC(=O)C23OC3c2ccccc21 (centres undefined) (tested in a mixture with another compound) | 6.35% | 12% | -0.45% | 14.7% | 1.75% | 18.9%
O=C(NCCS)C(=O)NCCS | -1.55% | 7.9% | 3.65% | 9.7% | -12.7% | -10.2%
CCCCCC[N+]1([O-])CC[N+]([O-])(CCCCCC)CC1 (centres undefined) | -6.6% | -7.9% | -1.55% | -43.4% | 0.35% | 7.35%
CCOC(=O)CSC#N | -2.05% | -0.85% | 1.35% | 7.4% | 21.2% | 2.9%
COC1C(O)C(n2ncc3c(SC)nc(SC)nc32)OC1C(O)CO (centres undefined) | 16.3% | -3.95% | -16.2% | 8.95% | -4% | 14.4%
CCCCCCCCCC(=O)N=C(C(N)=O)C(N)=O | -13.2% | 18.3% | 38.5% | 3.75% | 1.7% | 21.8%
O=S(=O)(O)c1cc(S(=O)(=O)O)c2cc(O)ccc2c1 | 0.6% | 3.35% | 13.4% | -18.6% | 5.35% | 28.4%
CC/C=N\N1C(N)=C(C#N)C(C#N)(C#N)C1CC (centres undefined) | 6.05% | 10.2% | -18.9% | 4.75% | -12.8% | -27.9%
N#C/C(=C/n1c(=S)[nH]c2ccccc21)C(N)=O | -30.3% | -38.6% | -19.2% | -12.4% | -7.25% | -14.6%
N#CSc1ccc(NN)cc1 | 11.2% | -2.05% | 30.4% | -4.65% | 33.7% | 1.55%
C[N+](C)=c1nc(N2CCOCC2)ss1 | 1.95% | 0.65% | 6.8% | 8.95% | -63.4% | -16.9%
Clc1ccc2c(c1)C(=P(c1ccccc1)(c1ccccc1)c1ccccc1)c1cc(Cl)cc(Cl)c1-2 | 83.7% (active) | 52.6% | 66.8% | 50.6% | 39.3% | 64.6%
O=S(=O)(Nc1nccs1)c1ccc(NCc2c3ccccc3nc3cc(Cl)ccc23)cc1 | 13.3% | 3.15% | 9.75% | -6.65% | -0.2% | 25.8%
COc1ccccc1OC(=O)Nc1ccc(S(=O)(=O)NC2CCCCC2)cc1 | 12.1% | -10.8% | 0% | 2.25% | -5.95% | -2.2%
CC(=O)N1C(=O)c2cccc([N+](=O)[O-])c2C1=O | -1.6% | -11.9% | -9.55% | 7.15% | -21.7% | 11.4%

Compound | growth inhibition [1] | growth inhibition [2] | growth inhibition [3] | growth inhibition [4] | growth inhibition [5] | growth inhibition [6]
Cc1ccc2[nH]c(C(=O)O)cc2c1 | 31.1% | -6.8% | 10.8% | 10.3% | 9% | 28.1%
CCOC(=O)C1=C(C)O/C(=C/c2cccc(Cl)c2)C1=O | 42% | 35.2% | 31.1% | 45.9% | 47% | 56.1%
CN(C)c1ccc(C(=O)Cc2ccc3ccccc3n2)cc1 | 98.7% (active) | 99.2% (active) | 99.1% (active) | 98.2% (active) | 98.9% (active) | 98.9% (active)
O=C(CCCC(=O)N/N=C/c1ccccc1O)N/N=C\c1ccccc1O | 4.55% | -6.65% | -20.4% | 3.35% | -3.5% | -12.9%
CC(O)c1ccc[cH-]1.CC(O)c1ccc[cH-]1.[Fe+2] (centres undefined) | -22% | 4% | -5.55% | -33.1% | 28.7% | 5.7%
CCCC(=O)NC(Nc1ccc(S(=O)(=O)Nc2cc(C)on2)cc1)(C(=O)OCC)C(F)(F)F (centres undefined) | 32.8% | -18.9% | 4.75% | 18.1% | -14.4% | -40.8%
O=C1C(=O)c2ccccc2C(O)=C1CN1CCOCC1 | 31.6% | 32.1% | 14.4% | 4.65% | 28% | 8.85%
CN1NC(c2ccccc2)=C(C#N)C(=O)CC1c1ccccc1 (centres undefined) | 6.8% | -2.5% | 13.1% | -1.4% | 8.95% | 10.2%
CCCCCCCCCCCCCCCCCCS(=O)(=O)CC(O)CO (centres undefined) | -4.45% | 5.2% | -1.4% | 2.4% | -11% | 12.4%
CCOC(=O)NC(=O)c1cn(CCCCCCCCCCC(=O)N2CCN(CCn3cc(C(=O)NC(=O)OCC)c(=O)[nH]c3=O)CC2)c(=O)[nH]c1=O | 27.2% | 18.4% | 17.9% | 5.8% | -6.2% | 6.45%
C=C(C)CC(=O)O.CC(=O)[CH-]C(C)=O.CC(=O)[CH-]C(C)=O.CC(=O)[CH-]C(C)=O.[Zn+2].[Zn] | 30.2% | 10.8% | 16.2% | 6.8% | -0.85% | 21.1%
CC1=CCC2C(C)(C)CCCC2(C)C1COC1OC(OCC2C(C)=CCC3C(C)(C)CCCC23C)C2C1=CCC1C(C)(C)CCCC21C (centres undefined) | 90% (active) | 89.2% (active) | 84.1% (active) | 89.6% (active) | 89.2% (active) | 88% (active)
CC(=O)C(C(C)=O)=C1CCCC(O)O1 (centres undefined) | 20.4% | -0.7% | 4.55% | 5.7% | 2.65% | 13.1%
Cc1ccc2c(c1)C(C)(C)C(C)(C)C2(C)C | 1.5% | -0.8% | -0.05% | 0.4% | 3.8% | -0.1%
COC(=O)/C([O-])=C(\C(=O)OC)[n+]1cc(Br)cc2ccccc21 | 4.15% | 1.85% | 31.6% | -9.5% | 56.8% | -7.4%
CC(=O)OCC1OC(n2c(Br)nc3c(=O)[nH]c(N)nc32)C(OC(C)=O)C1OC(C)=O (centres undefined) | -1.5% | 4.3% | 0.8% | -14.8% | -10.2% | 5.6%
COC(=O)c1c(C)ccc(C)c1Nc1cc(C)ccc1C | -2.65% | -18% | -1.2% | 9.55% | 5.65% | -15.7%
Cc1ccc(N2C(=O)CC(NC3CCCCC3)C2=O)cc1 (centres undefined) | -6.2% | -3% | -9.65% | -2.2% | -5.6% | -2.7%
CC[N+](CC)(CC)Cc1cn(S(=O)(=O)c2ccccc2)c2ccccc12 | 4.3% | -0.7% | -0.95% | -64.7% | -0.7% | 5.95%

Source: PubChem BioAssay (NCI)
